Consider nine compounds from PubChem BioAssay (NCI).

This is part of a sample that, as a whole, favours compounds with a hit. Of some 79,000 tested, about 15% had one in any assay. Values without a mark were called inactive. The source made the active and inactive calls. No stated cut-off is given here; in the data, active means growth inhibition above about 70%; inactive means the rest.

The nature of experiment [1]: NCI Yeast Anticancer Drug Screen. Data for the rad50 strain (AID 155).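 Further: 0% = growth of vehicle-only cultures of the same strain.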 As to conditions: S. cerevisiae rad50 strain growth inhibition, stronger effect = higher value. In outline:
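Readout: growth inhibition relative to vehicle-treated cultures. Compound exposure was carried out in a genetically defined yeast strain deficient in DNA damage repair.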

Experiment [2] in a line: NCI Yeast Anticancer Drug Screen. Data for the mec2-1 strain (AID 157). The following applies: S. cerevisiae mec2-1 strain, stronger effect = higher value. The procedure, abridged:
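Cells of the genetically defined mec2-1 yeast strain are incubated with test compound. Inhibition of growth is calculated against vehicle-treated controls.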

A short description of experiment [3]: NCI Yeast Anticancer Drug Screen. Data for the sgs1 mgt1 strain (AID 161).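 Further: 0% = growth of cultures given vehicle only.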 The following applies: S. cerevisiae sgs1 mgt1 strain, stronger effect = higher value. In outline: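 Test agents were incubated with a DNA-repair-mutant yeast strain. Growth was then read and compared against vehicle-treated controls.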
Experiment [4] in a line: NCI Yeast Anticancer Drug Screen. Data for the cln2 rad14 strain (AID 165).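 Further: 0% = growth equal to vehicle treated cultures.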 The following applies: S. cerevisiae cln2 rad14 strain, stronger effect = higher value. In outline:
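The screen exposed genetically defined yeast (cln2 rad14) to test compounds and scored growth inhibition relative to vehicle-treated controls.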

Experiment [5] in a line: NCI Yeast Anticancer Drug Screen. Data for the bub3 strain (AID 167). As to conditions: S. cerevisiae bub3 mutant strain, stronger effect = higher value. The procedure, abridged: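 Readout: yeast growth inhibition, expressed relative to vehicle-only wells. The test organism is a mutant strain from a panel with lesions in DNA repair or checkpoint genes.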
A short description of experiment [6]: NCI Yeast Anticancer Drug Screen. Data for the mlh1 rad18 strain (AID 175). The following applies: S. cerevisiae mlh1 rad18 strain growth inhibition, stronger effect = higher value. The procedure, abridged: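 Compound-treated yeast growth, normalised to vehicle controls. Strain bears defined DNA repair mutations.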
Where [7] appears, read: at 5.0 µM (retest, dose inferred, filed as 0.5).
Setting [8] is: at 50.0 µM (retest, dose inferred, filed as 5.0).

Turning to `O=C(Cl)c1cc(-c2ccc(Cl)cc2)nc2c(Cl)cccc12`, the growth inhibition was 6% in experiment [1] (setting [7]); 98% (active) in experiment [1] (setting [8]); 72.5% (active) in experiment [1] (at 50.0 µM); 11% in experiment [2] (setting [7]); 99% (active) in experiment [2] (setting [8]); 61.2% in experiment [2] (at 50.0 µM). In addition, the growth inhibition in experiment [3] (setting [7]) was 5%; in experiment [3] (setting [8]), 99% (active); in experiment [3] (at 50.0 µM) it was 84.8% (active); in experiment [4] (setting [7]) it was 3%; in experiment [4] (setting [8]), 99% (active); in experiment [4] (at 50.0 µM), 42.4%. The growth inhibition in experiment [5] (setting [7]) is 4%; in experiment [5] (setting [8]), 99% (active); in experiment [5] (at 50.0 µM), 74.2% (active); in experiment [6] (setting [7]), 9%; in experiment [6] (setting [8]), 99% (active); in experiment [6] (at 50.0 µM), 87.2% (active).

For the compound `O=[N+]([O-])c1cccc(S(=O)(=O)N/N=C/c2cc(I)cc([N+](=O)[O-])c2O)c1`, the growth inhibition in experiment [1] (setting [7]) is 5%; in experiment [1] (setting [8]) it was 6%; in experiment [1] (at 50.0 µM), 25.1%; in experiment [2] (setting [7]), 5%; in experiment [2] (setting [8]) it was 2%; in experiment [2] (at 50.0 µM), 13.1%. The growth inhibition is 10% in experiment [3] (setting [7]); 11% in experiment [3] (setting [8]); 34.5% in experiment [3] (at 50.0 µM); -1% in experiment [4] (setting [7]); 2% in experiment [4] (setting [8]); 7.85% in experiment [4] (at 50.0 µM). The growth inhibition in experiment [5] (setting [7]) was 2%; in experiment [5] (setting [8]) it was -1%; in experiment [5] (at 50.0 µM), 4.7%; in experiment [6] (setting [7]), 6%; in experiment [6] (setting [8]) it was 8%; in experiment [6] (at 50.0 µM), 45.9%.

For `O=C(NCCCCCNC(=O)C12CC3CC(CC(C3)C1)C2)C12CC3CC(CC(C3)C1)C2`, the growth inhibition in experiment [1] (setting [7]) is 8%; in experiment [1] (setting [8]), 7%; in experiment [1] (at 50.0 µM), 5.9%; in experiment [2] (setting [7]) it was 5%; in experiment [2] (setting [8]), -8%; in experiment [2] (at 50.0 µM), 27.8%. The growth inhibition was 7% in experiment [3] (setting [7]); 7% in experiment [3] (setting [8]); -5.15% in experiment [3] (at 50.0 µM); -1% in experiment [4] (setting [7]); -2% in experiment [4] (setting [8]); 40.2% in experiment [4] (at 50.0 µM). Moreover, the growth inhibition was 4% in experiment [5] (setting [7]); 0% in experiment [5] (setting [8]); 1.75% in experiment [5] (at 50.0 µM); 3% in experiment [6] (setting [7]); 12% in experiment [6] (setting [8]); 4.15% in experiment [6] (at 50.0 µM).

For `CCC[CH2][Sn]([CH2]CCC)([O]C(=O)c1c(F)cccc1F)[O]C(=O)c1c(F)cccc1F`, the growth inhibition in experiment [1] (setting [7]) was 80% (active); in experiment [1] (setting [8]), 80% (active); in experiment [1] (at 50.0 µM), 88.8% (active); in experiment [2] (setting [7]), 66%; in experiment [2] (setting [8]), 66%; in experiment [2] (at 50.0 µM) it was 89.7% (active). In addition, the growth inhibition is 80% (active) in experiment [3] (setting [7]); 80% (active) in experiment [3] (setting [8]); 87.3% (active) in experiment [3] (at 50.0 µM); 70% (active) in experiment [4] (setting [7]); 70% (active) in experiment [4] (setting [8]); 86.9% (active) in experiment [4] (at 50.0 µM). The growth inhibition in experiment [5] (setting [7]) is 72% (active); in experiment [5] (setting [8]), 72% (active); in experiment [5] (at 50.0 µM), 83.6% (active); in experiment [6] (setting [7]), 73% (active); in experiment [6] (setting [8]), 73% (active); in experiment [6] (at 50.0 µM), 84% (active).

Take `CC(C)CC(NC(=O)COc1c(Cl)cc(Cl)c(Cl)c1Cl)C(=O)O` (configuration not stated): the growth inhibition in experiment [1] (setting [7]) was 0%; in experiment [1] (setting [8]) it was 8%; in experiment [1] (at 50.0 µM) it was 13%; in experiment [2] (setting [7]), -1%; in experiment [2] (setting [8]), 39%; in experiment [2] (at 50.0 µM), -8.6%. The growth inhibition in experiment [3] (setting [7]) is -1%; in experiment [3] (setting [8]), 12%; in experiment [3] (at 50.0 µM) it was -32.6%; in experiment [4] (setting [7]) it was 4%; in experiment [4] (setting [8]), 19%; in experiment [4] (at 50.0 µM), 3.35%. Further, the growth inhibition in experiment [5] (setting [7]) is 5%; in experiment [5] (setting [8]), 10%; in experiment [5] (at 50.0 µM), 1%; in experiment [6] (setting [7]) it was -2%; in experiment [6] (setting [8]) it was 12%; in experiment [6] (at 50.0 µM) it was 25.9%.

Take `N#C/C(=C\c1c(Cl)cccc1Cl)c1nc2ccccc2[nH]1`: the growth inhibition in experiment [1] (setting [7]) is 38%; in experiment [1] (setting [8]), 97% (active); in experiment [1] (at 50.0 µM), 87.7% (active); in experiment [2] (setting [7]), 22%; in experiment [2] (setting [8]) it was 99% (active); in experiment [2] (at 50.0 µM), 90.2% (active). Besides, the growth inhibition is 33% in experiment [3] (setting [7]); 99% (active) in experiment [3] (setting [8]); 90.6% (active) in experiment [3] (at 50.0 µM); 23% in experiment [4] (setting [7]); 98% (active) in experiment [4] (setting [8]); 88.9% (active) in experiment [4] (at 50.0 µM). Also, the growth inhibition is 35% in experiment [5] (setting [7]); 98% (active) in experiment [5] (setting [8]); 91.5% (active) in experiment [5] (at 50.0 µM); 42% in experiment [6] (setting [7]); 98% (active) in experiment [6] (setting [8]); 88.8% (active) in experiment [6] (at 50.0 µM).

Take `Nc1ccc2c(c1)[nH]c(=O)c1cccc(Cl)c12`: the growth inhibition in experiment [1] (setting [7]) was -32%; in experiment [1] (setting [8]) it was 89% (active); in experiment [1] (at 50.0 µM), 96.1% (active); in experiment [2] (setting [7]), -34%; in experiment [2] (setting [8]), 88% (active); in experiment [2] (at 50.0 µM), 55.3%. The growth inhibition was -39% in experiment [3] (setting [7]); 80% (active) in experiment [3] (setting [8]); 61.2% in experiment [3] (at 50.0 µM); -31% in experiment [4] (setting [7]); 94% (active) in experiment [4] (setting [8]); 63.9% in experiment [4] (at 50.0 µM). Further, the growth inhibition was -52% in experiment [5] (setting [7]); 90% (active) in experiment [5] (setting [8]); 32.5% in experiment [5] (at 50.0 µM); -40% in experiment [6] (setting [7]); 95% (active) in experiment [6] (setting [8]); 93.1% (active) in experiment [6] (at 50.0 µM).

As to `N#Cc1c(Cl)nc2ccccc2c1N=[N+]=[N-]`, the growth inhibition in experiment [1] (setting [7]) is -1%; in experiment [1] (setting [8]), 12%; in experiment [1] (at 50.0 µM), 50.6%; in experiment [2] (setting [7]), -19%; in experiment [2] (setting [8]), -9%; in experiment [2] (at 50.0 µM), 63.3%. Moreover, the growth inhibition in experiment [3] (setting [7]) is -14%; in experiment [3] (setting [8]), 18%; in experiment [3] (at 50.0 µM), 56.2%; in experiment [4] (setting [7]), 6%; in experiment [4] (setting [8]), 8%; in experiment [4] (at 50.0 µM), 50.5%. The growth inhibition in experiment [5] (setting [7]) is -8%; in experiment [5] (setting [8]) it was -15%; in experiment [5] (at 50.0 µM), 14.8%; in experiment [6] (setting [7]) it was -18%; in experiment [6] (setting [8]), 8%; in experiment [6] (at 50.0 µM), 58.2%.

Turning to `O=C(O)c1ccc2c3c(ncnc13)-c1ccccc1C2=O`, the growth inhibition in experiment [1] (setting [7]) is 22%; in experiment [1] (setting [8]) it was 96% (active); in experiment [1] (at 50.0 µM) it was 62%; in experiment [2] (setting [7]) it was 43%; in experiment [2] (setting [8]), 98% (active); in experiment [2] (at 50.0 µM), 45%. For the same compound, the growth inhibition in experiment [3] (setting [7]) is 10%; in experiment [3] (setting [8]), 86% (active); in experiment [3] (at 50.0 µM), 61%; in experiment [4] (setting [7]), 36%; in experiment [4] (setting [8]), 88% (active); in experiment [4] (at 50.0 µM), 34.5%. Besides, the growth inhibition was 36% in experiment [5] (setting [7]); 90% (active) in experiment [5] (setting [8]); 55.5% in experiment [5] (at 50.0 µM); 28% in experiment [6] (setting [7]); 98% (active) in experiment [6] (setting [8]); 74.6% (active) in experiment [6] (at 50.0 µM).
